Experimental data reported in PubChem BioAssay (NCATS).
Inconclusive results are not listed. Activity calls are given as the source filed them. Unless noted, calls follow the shape of the dose curve; as a rule, active = well fitted curve in either direction with a large enough effect (not every such curve was filed as active); inconclusive = small, poorly fitted or top-dose-only effect, or another doubt; inactive = flat fitted curve, though single readings scatter.

Columns and labels:
[1] = biological target: Lysosomal acid glucosylceramidase (Homo sapiens) (UniProt P04062); experiment: Glucocerebrosidase-p2 (AID 348; in the data active = potency below about 10 µM; also: potency is read from the fitted curve at half-maximal effect); details: purified GBA, blue fluorogenic substrate, 40 min
Lysosomal acid glucosylceramidase (Homo sapiens), sequence (P04062 whole entry, looked up): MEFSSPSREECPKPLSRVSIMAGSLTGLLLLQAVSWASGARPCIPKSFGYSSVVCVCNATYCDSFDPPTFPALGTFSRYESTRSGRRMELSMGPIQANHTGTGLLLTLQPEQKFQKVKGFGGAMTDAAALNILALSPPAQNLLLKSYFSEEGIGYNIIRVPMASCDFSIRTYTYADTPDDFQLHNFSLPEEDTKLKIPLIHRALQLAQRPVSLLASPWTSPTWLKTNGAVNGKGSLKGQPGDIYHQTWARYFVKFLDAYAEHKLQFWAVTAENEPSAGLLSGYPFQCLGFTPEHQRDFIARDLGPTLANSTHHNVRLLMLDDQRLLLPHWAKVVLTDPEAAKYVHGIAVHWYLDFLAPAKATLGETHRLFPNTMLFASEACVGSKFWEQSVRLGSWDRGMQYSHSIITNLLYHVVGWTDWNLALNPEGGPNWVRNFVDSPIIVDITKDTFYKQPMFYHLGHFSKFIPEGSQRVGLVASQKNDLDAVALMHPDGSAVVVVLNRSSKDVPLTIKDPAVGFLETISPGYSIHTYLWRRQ
Method in brief: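 Normal human glucocerebrosidase (0.2 nM) with blue fluorogenic substrate (80 uM final) in citrate/phosphate pH 5.9 with 10mM sodium taurocholate, 0.01% tween-20; 40 min RT, NaOH/glycine stop; fluorescence Ex 365/Em 440; AC50 from a titration from 0.6 nM upwards.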

[2] = AP1 Signaling Pathway (AID 357); details: ME-180 AP-1-bla reporter, EGF-induced, beta-lactamase ratio, 5 h; at 7.69 µM (top of the series) unless noted;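 also: ME-180 reporter cells stimulated with EGF at its EC50 level; % is scaled to controls: 0 for no effect and ±100 for the full control effect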
Method in brief: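 Cells are seeded overnight, exposed to compound titrations and an EC50 level of EGF for 5 hours at 37 °C, then loaded with CCF4 dye for 2.5 hours. Beta-lactamase activity under the AP-1 element is read as a blue/green ratio.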

[3] = biological target: Cytochrome P450 1A2 (Homo sapiens) (UniProt P05177); experiment: p450-cyp1a2 (AID 410; calls by dose curve; also: potency is read from the fitted curve at half-maximal effect;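 as to activity change, negative = inhibition: -100% = full effect of reference inhibitor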); details: recombinant CYP1A2, luciferin-ME demethylation, luminescence; series mostly up to 57 µM
Cytochrome P450 1A2 (Homo sapiens), sequence (P05177 whole entry, looked up): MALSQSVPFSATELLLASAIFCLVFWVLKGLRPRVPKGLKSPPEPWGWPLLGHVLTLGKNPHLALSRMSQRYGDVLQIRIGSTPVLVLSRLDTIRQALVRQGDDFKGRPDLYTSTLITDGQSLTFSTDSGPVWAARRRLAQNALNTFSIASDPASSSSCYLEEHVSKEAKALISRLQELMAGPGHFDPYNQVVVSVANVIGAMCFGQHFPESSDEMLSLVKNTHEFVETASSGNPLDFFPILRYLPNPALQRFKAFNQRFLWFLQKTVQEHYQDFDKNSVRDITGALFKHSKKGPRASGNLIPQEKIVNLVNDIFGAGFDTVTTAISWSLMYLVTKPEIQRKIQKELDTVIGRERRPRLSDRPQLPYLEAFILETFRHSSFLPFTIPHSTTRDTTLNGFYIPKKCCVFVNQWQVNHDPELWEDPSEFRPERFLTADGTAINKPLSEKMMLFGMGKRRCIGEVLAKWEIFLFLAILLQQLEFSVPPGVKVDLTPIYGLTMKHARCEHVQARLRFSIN
Method in brief: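 Read-out is luminescence from luciferin produced by CYP1A2 demethylation of Luciferin-ME (100uM, at Km). Detection reagent stopped the 60 min NADPH-dependent reaction; signals were normalized to 57 uM furafylline.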

[4] = Stat Signaling Pathway (AID 446); details: ME-180 SIE beta-lactamase reporter, IL-6 stimulated, 5 h; at 7.69 µM (top of the series) unless noted;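 also: ME-180 cervical cancer cells given 40 pM IL-6 alongside compound; SIE-controlled beta-lactamase reporter measured as 460/530 nm FRET emission ratio; % is scaled to controls: 0 for no effect and ±100 for the full control effect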
Method in brief: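 Emission at 460 and 530 nm (excitation 405 nm) reports SIE-controlled beta-lactamase in ME-180 cells. Cells received compound with 40 pM IL-6 for 5 hrs at 37 C; data scaled between 300 pM IL-6 and 125 nM JAK-inhibitor controls.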

[5] = biological target: Glucocorticoid receptor (Homo sapiens) (UniProt P04150); experiment: GR-EFC Redistribution (AID 451; calls by dose curve; also: potency is read from the fitted curve at half-maximal effect); details: CHO-K1 GR-EFC translocation, beta-gal luminescence, 2 h
Glucocorticoid receptor (Homo sapiens), sequence (P04150 whole entry, looked up, the tested form may be a part): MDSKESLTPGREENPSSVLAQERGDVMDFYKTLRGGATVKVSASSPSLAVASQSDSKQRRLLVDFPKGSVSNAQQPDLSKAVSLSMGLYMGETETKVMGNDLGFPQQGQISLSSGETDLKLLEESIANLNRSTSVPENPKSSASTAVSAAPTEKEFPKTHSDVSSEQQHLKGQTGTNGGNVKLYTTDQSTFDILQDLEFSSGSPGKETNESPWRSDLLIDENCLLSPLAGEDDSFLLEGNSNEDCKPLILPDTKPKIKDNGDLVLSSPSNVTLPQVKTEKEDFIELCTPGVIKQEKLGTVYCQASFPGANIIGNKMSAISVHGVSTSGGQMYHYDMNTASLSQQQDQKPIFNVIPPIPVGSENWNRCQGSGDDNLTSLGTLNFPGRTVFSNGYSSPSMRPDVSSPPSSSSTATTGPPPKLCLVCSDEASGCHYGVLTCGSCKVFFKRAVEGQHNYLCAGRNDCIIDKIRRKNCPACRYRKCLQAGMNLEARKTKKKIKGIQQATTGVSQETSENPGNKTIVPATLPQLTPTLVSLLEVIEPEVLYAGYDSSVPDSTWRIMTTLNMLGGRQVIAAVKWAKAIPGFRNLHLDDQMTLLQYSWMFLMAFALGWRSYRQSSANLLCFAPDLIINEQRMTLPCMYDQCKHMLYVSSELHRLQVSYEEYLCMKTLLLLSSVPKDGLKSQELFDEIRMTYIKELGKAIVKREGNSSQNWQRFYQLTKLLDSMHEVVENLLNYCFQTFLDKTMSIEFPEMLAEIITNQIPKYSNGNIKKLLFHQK
Method in brief: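 CHO-K1 cells expressing nuclear EA and GR-ED fragments of b-gal; compounds titrated up to 46 uM final, 2 h at 37 C. GR nuclear translocation read as complemented b-gal luminescence after 1 h RT detection.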

[6] = biological target: Mitogen-activated protein kinase 10 (Mus musculus) (UniProt Q61831); experiment: JNK3 AlphaScreen Assay (AID 530); details: JNK3 lysate, c-Jun phosphorylation; series mostly up to 57.1 µM;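 also: kinase came from lysate of stimulated human HepG2 cells; signal reports phosphorylation of biotinylated GST-cJun 1-79 at Ser73 with 10 µM ATP; % is scaled to controls: 0 for no effect and ±100 for the full control effect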
Method in brief: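 HepG2 lysate (IL-1b/TNFa pre-activated) + biotin-GST-cJun 1-79 + anti-pSer73 cJun; cpd titration, 15 min RT; ATP 10 uM start; Tris pH 7.6, MgCl2, DTT, vanadate; beads in EDTA buffer; AlphaScreen.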

[7] = biological target: 3',5'-cyclic-AMP phosphodiesterase 4B (Homo sapiens) (UniProt Q07343); experiment: qHTS Assay for Inhibitors of PDE-IV (AID 607; active = well fitted activation curve with a large enough effect in the main read-out, with a control signal flat, not every such curve was filed as active; also: % of control where 0% means no effect); details: HEK293 ACTOne CNG channel cells, membrane potential fluorescence; series mostly up to 22.9 µM
3',5'-cyclic-AMP phosphodiesterase 4B (Homo sapiens), sequence (Q07343 whole entry, looked up): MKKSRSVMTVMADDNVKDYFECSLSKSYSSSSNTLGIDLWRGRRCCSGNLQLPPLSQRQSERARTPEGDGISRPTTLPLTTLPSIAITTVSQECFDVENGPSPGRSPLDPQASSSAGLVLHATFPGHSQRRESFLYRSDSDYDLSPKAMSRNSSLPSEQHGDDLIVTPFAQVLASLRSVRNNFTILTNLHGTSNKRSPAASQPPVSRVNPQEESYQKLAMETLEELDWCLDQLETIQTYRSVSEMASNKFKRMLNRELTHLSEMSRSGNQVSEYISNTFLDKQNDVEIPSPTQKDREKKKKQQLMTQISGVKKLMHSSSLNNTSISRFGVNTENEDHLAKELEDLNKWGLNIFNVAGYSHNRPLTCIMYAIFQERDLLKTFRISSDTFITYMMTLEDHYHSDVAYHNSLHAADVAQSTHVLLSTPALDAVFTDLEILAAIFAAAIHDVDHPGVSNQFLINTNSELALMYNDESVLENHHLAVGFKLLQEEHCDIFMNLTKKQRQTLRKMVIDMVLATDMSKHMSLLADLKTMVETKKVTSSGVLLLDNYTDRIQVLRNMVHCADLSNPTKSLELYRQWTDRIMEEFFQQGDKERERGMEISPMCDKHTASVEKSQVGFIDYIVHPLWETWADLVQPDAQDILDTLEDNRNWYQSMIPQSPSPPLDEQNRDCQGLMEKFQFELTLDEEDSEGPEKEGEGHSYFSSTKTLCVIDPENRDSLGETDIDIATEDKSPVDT
Method in brief: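 The readout is membrane depolarisation from a cAMP-sensing CNG channel, detected with a potential dye at ex 535/em 590. Cells were HEK293-derived (endogenous PDE-IV) at 1000 cells/well, titrated up to 22.9 uM final.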

[8] = qHTS Assay for Lipid Storage Modulators (AID 1519; calls by dose curve); details: Drosophila S3 cells, BODIPY lipid droplet/cell ratio, laser cytometry, cells loaded with oleic acid; for activity change, negative = inhibition: at 57.5 µM (top of the series)
Method in brief: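 Cells seeded at 5,000 per well were treated with compounds over a concentration series and loaded with oleic acid (400 uM, as added). Lipid droplet fluorescence (488 nm excitation, 500-530 nm channel) was read by laser-scanning cytometry and normalized to 20 uM Triacsin C.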

[9] = Primary qHTS for small molecule stabilizers of the endoplasmic reticulum resident proteome: Secreted ER Calcium Modulated Protein (SERCaMP) assay (AID 1508630; active = well fitted curve in the direction sought with a large enough effect; an effect the other way counts as inactive or inconclusive; also: % is scaled to controls: 0 for no effect and ±100 for the full control effect); details: SH-SY5Y GLuc-SERCaMP (Gaussia luciferase released on ER calcium loss) secretion, thapsigargin, luminescence; series mostly up to 38.4 µM
Method in brief: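 The SH-SY5Y reporter protocol was run at 3 concentrations up to 38.3 uM (primary) or 11 concentrations (follow-up): 16 h compound, 100 nM thapsigargin for 4 h, then extracellular luciferase luminescence.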

[10] = biological target: Cytochrome P450 2C9 (Homo sapiens) (UniProt P11712); experiment: qHTS Assay for Inhibitors and Substrates of Cytochrome P450 2C9 (AID 883; active = well fitted curve in the direction sought with a large enough effect; an effect the other way counts as inactive or inconclusive; also: potency is read from the fitted curve at half-maximal effect; nearly all actives have a fitted effect of over 60% in size); details: recombinant CYP2C9, luciferin-H luminescence, 60 min; series mostly up to 57.1 µM
Cytochrome P450 2C9 (Homo sapiens), sequence (P11712 whole entry, looked up): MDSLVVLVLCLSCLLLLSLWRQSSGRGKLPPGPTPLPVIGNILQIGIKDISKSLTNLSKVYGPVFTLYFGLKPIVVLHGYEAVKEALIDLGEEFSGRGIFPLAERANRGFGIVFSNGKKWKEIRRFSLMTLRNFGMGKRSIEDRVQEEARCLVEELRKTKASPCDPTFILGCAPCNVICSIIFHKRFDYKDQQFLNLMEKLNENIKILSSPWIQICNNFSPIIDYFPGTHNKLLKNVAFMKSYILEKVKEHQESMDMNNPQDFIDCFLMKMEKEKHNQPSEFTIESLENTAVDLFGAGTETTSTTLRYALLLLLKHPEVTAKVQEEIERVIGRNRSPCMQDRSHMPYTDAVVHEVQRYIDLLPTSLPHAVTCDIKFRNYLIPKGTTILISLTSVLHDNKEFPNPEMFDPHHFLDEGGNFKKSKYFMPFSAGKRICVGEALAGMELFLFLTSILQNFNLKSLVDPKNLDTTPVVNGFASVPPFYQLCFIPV
Method in brief: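 10nM CYP2C9 + 100uM Luciferin-H (=KM), 25mM KPO4; cpd 10 min 37C; NADPH regen, 60 min 37C; stop/detect with P450 Glo-Buffer 20 min; luminescence. Norm. to 57uM sulphaphenazole as full inhibition.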

[11] = biological target: Cytochrome P450 3A4 (Homo sapiens) (UniProt P08684); experiment: qHTS Assay for Inhibitors and Substrates of Cytochrome P450 3A4 (AID 884; active = well fitted curve in the direction sought with a large enough effect; an effect the other way counts as inactive or inconclusive; also: potency is read from the fitted curve at half-maximal effect; nearly all actives have a fitted effect of over 50% in size); details: recombinant CYP3A4, Luciferin-PPXE luminescence; series mostly up to 57.1 µM
Cytochrome P450 3A4 (Homo sapiens), sequence (P08684 whole entry, looked up): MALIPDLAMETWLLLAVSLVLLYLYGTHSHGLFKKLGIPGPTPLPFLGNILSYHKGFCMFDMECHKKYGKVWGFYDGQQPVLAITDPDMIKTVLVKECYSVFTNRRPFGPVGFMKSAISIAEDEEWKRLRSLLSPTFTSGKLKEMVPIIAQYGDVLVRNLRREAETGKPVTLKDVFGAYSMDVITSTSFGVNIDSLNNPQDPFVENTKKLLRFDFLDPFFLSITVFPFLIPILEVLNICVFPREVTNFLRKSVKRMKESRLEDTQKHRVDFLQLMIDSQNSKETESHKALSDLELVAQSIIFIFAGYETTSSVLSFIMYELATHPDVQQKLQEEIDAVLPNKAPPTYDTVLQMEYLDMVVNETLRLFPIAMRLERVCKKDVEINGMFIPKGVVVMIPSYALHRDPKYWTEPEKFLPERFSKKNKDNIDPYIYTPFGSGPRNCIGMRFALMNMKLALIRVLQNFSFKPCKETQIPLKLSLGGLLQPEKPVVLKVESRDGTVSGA
Method in brief: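 Luminescent readout of luciferin produced by CYP3A4 (20 nM) dealkylation of Luciferin-PPXE, 25 uM (its KM). NADPH-driven reaction ran 60 min at RT after 10 min compound preincubation; data scaled to 57 uM ketoconazole as 100% inhibition.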

[12] = biological target: Cytochrome P450 3A4 (Homo sapiens) (UniProt P08684); experiment: qHTS Assay for Activators of Cytochrome P450 3A4 (AID 885; active = well fitted curve in the direction sought with a large enough effect; an effect the other way counts as inactive or inconclusive; also: nearly all actives have a fitted effect of over 65% in size); details: recombinant CYP3A4, Luciferin-PPXE luminescence, 60 min; series mostly up to 57.1 µM
Method in brief: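 Activators are scored by enhanced luminescence from CYP3A4 conversion of luciferin-PPXE (25uM, equal to KM) to luciferin, after 60 min at RT with an NADPH-regenerating system.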

[13] = qHTS Assay for Identification of Small Molecule Agonists for Hypoxia Response Element Signaling Pathway (AID 914; active = well fitted activation curve with a large enough effect in the signal ratio, with a control signal flat, not every such curve was filed as active; the % refers to the signal ratio; also: % of control where 0% means no effect); details: ME-180 (cervical carcinoma) HRE-bla reporter, beta-lactamase ratio, CoCl2, 17 h; activation: stronger effect = higher value
Method in brief: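 HRE-bla ME-180 cells, overnight plating in Opti-MEM with 0.5% dialyzed FBS; cpd titration + EC50 CoCl2, 17 h, 37 degrees Celsius; CCF4 2.5 h RT; 460/530 nm ratio; AC50.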

[14] = measured here: cell count channel max response
[15] = measured here: lipid channel max response

Which results are given for `COc1ccccc1CN1CCC2(CC1)CCN(C(=O)c1cccn1C)CC2`?
Potency [1]: > 11.4 µM (inactive); activity change, negative = inhibition [2]: 6.08% (inactive); Potency [3]: inactive; activity, negative = inhibition [4]: -5.76% (inactive); Potency [5]: > 46 µM (inactive); Potency [6]: inactive; Potency [7]: inactive; activity change, negative = inhibition [8]: -1.94% (inactive); max response [8, 14]: 8.14%; max response [8, 15]: 8.04%; outcome [9]: inactive

Which Potency [1] does the source give for `COCC(=O)N1CCC2(CC1)CCN(c1cccc(-c3ccccc3)c1)CC2` here?
Its Potency is > 11.4 µM (inactive).

What about the activity change, negative = inhibition [2] of the same compound?
Its activity change, negative = inhibition is -4.83% (inactive).

What about the Potency [3] of the same compound?
Its Potency is 5.01 µM (active).

And the activity, negative = inhibition [4]?
The activity, negative = inhibition was -8.32% (inactive).

What about the Potency [5] of the same compound?
The Potency was > 46 µM (inactive).

And the Potency [6]?
The Potency was “inactive”.

What about the Potency [7] of the same compound?
Its Potency is “inactive”.

What about the activity change, negative = inhibition [8] of the same compound?
Its activity change, negative = inhibition is -0.758% (inactive).

And the max response [8, 14]?
The max response was -9.9%.

What about the max response [8, 15] of the same compound?
The max response was -7.13%.

And the outcome [9]?
Its outcome is “inactive”.

Which results are given for `O=C(Oc1ccccc1)N1CCC2(CC1)CCN(c1ccncc1)CC2`?
Potency [1]: > 11.4 µM (inactive); activity change, negative = inhibition [2]: 9.96% (inactive); Potency [3]: inactive; activity, negative = inhibition [4]: 16.5% (inactive); Potency [5]: > 46 µM (inactive); Potency [6]: inactive; Potency [7]: inactive; activity change, negative = inhibition [8]: 1.8% (inactive); max response [8, 14]: -5.74%; max response [8, 15]: -3.08%; outcome [9]: inactive

Which results are given for `N#Cc1cccc(NC(=O)N2CCCC3(CCN(C(=O)c4ccco4)CC3)C2)c1`?
Potency [1]: > 11.4 µM (inactive); activity change, negative = inhibition [2]: -14.7% (inactive); Potency [3]: 15.8 µM (active); activity, negative = inhibition [4]: -1.77% (inactive); Potency [5]: > 46 µM (inactive); Potency [6]: inactive; Potency [7]: inactive; Potency [10]: 3.98 µM (active); Potency [11]: 5.01 µM (active); Potency [12]: inactive; activity change, negative = inhibition [8]: 7.75% (inactive); max response [8, 14]: 5.8%; max response [8, 15]: 16.6%; outcome [9]: inactive

With `N#Cc1ccc(CN2CC[C@@]3(CCCN(C(=O)c4cc(C(F)(F)F)cc(C(F)(F)F)c4)C3)C2)cc1` as the compound, how does the Potency [1] read?
Its Potency is > 11.4 µM (inactive).

What about the activity change, negative = inhibition [2] of the same compound?
The activity change, negative = inhibition was 17.7% (inactive).

What about the Potency [3] of the same compound?
Its Potency is 25.1 µM (active).

What about the activity, negative = inhibition [4] of the same compound?
The activity, negative = inhibition was -2.46% (inactive).

And the Potency [5]?
Its Potency is > 46 µM (inactive).

And the Potency [6]?
Its Potency is “inactive”.

What about the Potency [7] of the same compound?
The Potency was “inactive”.

And the Potency [11]?
The Potency was 5.01 µM (active).

What about the Potency [12] of the same compound?
Its Potency is “inactive”.

What about the activation [13] of the same compound?
Its activation is 13.6% (inactive).

And the activity change, negative = inhibition [8]?
Its activity change, negative = inhibition is 2.06% (inactive).

What about the max response [8, 14] of the same compound?
The max response was -0.217%.

What about the max response [8, 15] of the same compound?
The max response was 4.67%.

What about the outcome [9] of the same compound?
The outcome was “inactive”.

For `O=C(Nc1cccc(F)c1)N1CC[C@@]2(CCCN(C(=O)c3cc(C(F)(F)F)cc(C(F)(F)F)c3)C2)C1`, which Potency [1] is on record?
Its Potency is > 11.4 µM (inactive).

And the activity change, negative = inhibition [2]?
The activity change, negative = inhibition was -8.61% (inactive).

And the Potency [3]?
Its Potency is “inactive”.

And the activity, negative = inhibition [4]?
The activity, negative = inhibition was -4.49% (inactive).

What about the Potency [5] of the same compound?
Its Potency is > 46 µM (inactive).

And the Potency [6]?
Its Potency is “inactive”.

What about the Potency [7] of the same compound?
Its Potency is “inactive”.

And the Potency [12]?
Its Potency is “inactive”.

What about the activity change, negative = inhibition [8] of the same compound?
The activity change, negative = inhibition was 5.77% (inactive).

What about the max response [8, 14] of the same compound?
The max response was -3.02%.

What about the max response [8, 15] of the same compound?
The max response was 6%.

And the outcome [9]?
The outcome was “inactive”.

Which Potency [1] does the source give for `Cn1cccc1C(=O)N1CCC[C@@]2(CCN(C(c3ccccc3)c3ccccc3)C2)C1` here?
The Potency was > 11.4 µM (inactive).

And the activity change, negative = inhibition [2]?
The activity change, negative = inhibition was 0.163% (inactive).

And the Potency [3]?
The Potency was 20 µM (active).

What about the activity, negative = inhibition [4] of the same compound?
The activity, negative = inhibition was 9.39% (inactive).

What about the Potency [5] of the same compound?
Its Potency is > 46 µM (inactive).

And the Potency [6]?
The Potency was “inactive”.

And the Potency [7]?
Its Potency is “inactive”.

And the Potency [12]?
The Potency was “inactive”.

What about the activity change, negative = inhibition [8] of the same compound?
The activity change, negative = inhibition was 0.948% (inactive).

What about the max response [8, 14] of the same compound?
The max response was 10.5%.

And the max response [8, 15]?
The max response was 14.1%.

What about the outcome [9] of the same compound?
Its outcome is “inactive”.
